Measured values taken from PubChem BioAssay (NCI).
The panel holds about 83,000 compounds, 20% with a hit somewhere; the sample as a whole holds those more often.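 Method: cells in 96-well plates; compound added at one concentration; 48 h incubation; percent growth measured; values under 10 scored active.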 Unmarked numbers belong to inactive results. Activity calls are given as the source filed them.

Columns and labels:
Test in all cases: NCI-60 one-dose screen, 48 h (100 = growth as untreated, 0 = no growth, -100 = all killed)
Conditions in all cases: 10 µM unless noted
HCT-15 colon = system: HCT-15 colon
HT29 colon = system: HT29 colon
SNB-75 CNS = system: SNB-75 CNS
SNB-19 CNS = system: SNB-19 CNS
U251 CNS = system: U251 CNS
PC-3 prostate = system: PC-3 prostate
UACC-62 melanoma = system: UACC-62 melanoma
LOX IMVI melanoma = system: LOX IMVI melanoma
SK-MEL-28 melanoma = system: SK-MEL-28 melanoma
SK-MEL-5 melanoma = system: SK-MEL-5 melanoma

Row | SMILES | growth (HCT-15 colon) | growth (HT29 colon) | growth (SNB-75 CNS) | growth (SNB-19 CNS) | growth (U251 CNS) | growth (PC-3 prostate) | growth (UACC-62 melanoma) | growth (LOX IMVI melanoma) | growth (SK-MEL-28 melanoma) | growth (SK-MEL-5 melanoma)
1 | O=c1ccc2nc(C(F)(F)F)nn(-c3ccccc3)c-2c1 | -79.7% (active) | -64.3% (active) | 86.5% | 93.5% | 69.7% | 84.6% | 66.4% | 4.3% (active) | 35.7% | 
2 | N=c1sc(Cc2cc(Cl)ccc2Cl)cn1CC(=O)c1ccccc1 | 23.5% | 16.1% | 5.16% (active) | 63.6% | 40.4% | 62.5% | 17.1% | 25.1% | 58.5% | 
3 | COC(=O)/C=C1/SC(=Nc2cccc(Cl)c2)N(CCc2c[nH]c3ccc(O)cc23)C1=O | -11.6% (active) | 49.2% | 38.7% | 14.3% | 4.91% (active) | 9.39% (active) | 13.8% | -39.2% (active) | 17.4% | 
4 | CN1CCCc2cc(/C=C3/SC(=S)N(CCc4ccc(O)cc4)C3=O)ccc21 | 56.7% | 86.3% | 74.1% | 92.9% | 94.4% | 67.5% | 71.9% | 77.3% | 88.5% | 
5 | CCOC(=O)c1ccc2c(c1)c1c(C)c3ccncc3c(C)c1n2C | 0.188% (active) | 3.66% (active) | 2.3% (active) | 8.59% (active) | 0.292% (active) | 10.8% | -64.4% (active) | -19.1% (active) | -28.3% (active) | 
6 | CCNC(=O)Oc1ccc(/C(=C(/C)Cc2ccc(OC)cc2)c2ccc(OCCN3CCCC3)cc2)cc1 | 45.9% | 7.46% (active) | 73.8% | 80.4% | 54.3% | 66.4% | 69.1% | 60.8% |  | 
7 | CCN1C(=O)N(CC)C2C1NN=c1s/c(=C3\C(=O)N(CCc4ccccc4)c4ccccc43)c(=O)n12 (stereo unspecified) | 10.7% | 0.473% (active) | -4.86% (active) | 23.3% | 14.5% | 20.5% | 28.1% | 10.9% | 43.6% | 
8 | O=C1/C(=C/c2ccc(C(F)(F)F)cc2)COc2ccc(O)cc21 | 40.6% | 44.2% | 81.1% | 85.3% | 52.3% | 70.3% |  | 2.9% (active) | 100% | 97.4%
9 | CCOC(=O)C1=C(C)N=C2SC=C(c3ccccc3)N2[C@H]1c1cn[nH]c1-c1ccc(Cl)cc1 | 24.6% | 36.8% | 73.8% | 59.2% | 31.2% | 34.7% | 36.2% | 5.54% (active) | 75.2% | 
10 | CCN1C(=S)N(CC)C2C1NC(=S)N2/N=C/C=C/c1ccccc1OC (stereo unspecified) | 14.9% | 2.78% (active) | -5.85% (active) | 26.5% | 13.1% | 33% | 23.5% | 19% | 54.5% | 
11 | CCCCCCCCNc1cc2c3c(c1)CCCN3CCC2 | 17.9% | -9.19% (active) | 35.9% | 17.5% | 15.5% | -0.993% (active) | 27.8% | 2.21% (active) |  | 
12 | O=C1/C=C/[C@@H](O)[C@@H]2C[C@@H](O)C[C@H]2/C=C/CCC[C@H](CCOCc2ccccc2)O1 | 8.84% (active) | -23.2% (active) | 33.2% | 33.1% | 18.4% | 16.5% | 6.3% (active) | -59.7% (active) | -2.95% (active) | 
13 | CCN(CC)CCOc1ccc(Nc2ncc3cc(-c4ccc(O)cc4)c(=O)n(C)c3n2)cc1 | 19.7% | 14.8% | 27.7% | 62.4% | 53.9% | -49.3% (active) | 93.3% | -11.7% (active) |  | 
14 | N#Cc1nc(-c2ccc(F)cc2)oc1S(=O)(=O)N1CCN(c2ccc(F)cc2)CC1 | 14% | 65.9% | 87.6% | 96.9% | 86.7% | 92% | 90.6% | 10.3% |  | 
15 | CC/C=C1/C(=O)C=C[C@@H]1C/C=C\CCCC(=O)OC | 21.2% | 24.8% | 91.5% | 62.9% | 47.8% | 57% | 16.6% | -63.9% (active) | 89.5% | 
16 | CN(C)Cc1ccc(C(=O)Nc2ccc3ncnc(Nc4ccc(Oc5cccc(F)c5)c(Cl)c4)c3c2)cc1 | -45.3% (active) | -35.4% (active) | 18.5% | -3.27% (active) | -28.1% (active) | 3.54% (active) |  | -96.2% (active) | -89.1% (active) | -82.6% (active)
17 | COc1ccc2cc(Cn3cc[n+](Cc4ccc5ccccc5c4)c3)ccc2c1 | 95.7% | -33.5% (active) | 18.9% | 31.6% | 16.1% | 19% | 15.2% | 28.4% | 11.7% | 
18 | Cc1[nH]c(C(=O)Nc2cccc(OC3CCNCC3)c2)c(Cl)c1Cl | 51% | -36.2% (active) | 82.3% | 74.6% | 63.9% | 62.9% | -55.7% (active) | 40.9% | -63.5% (active) | 
19 | C=NNc1ccccc1 | 87.4% | 108% | 90.9% | 93.8% | 88.1% | 63.8% | 50.2% | 62.8% | 117% | 
20 | CC(CN)[C@@H]1CC[C@]2(CO)CC[C@]3(C)[C@H](CC[C@@H]4[C@@]5(C)CCC(N)C(C)(C)[C@@H]5CC[C@]43C)[C@@H]12 (stereo partly specified) | -75.4% (active) | -85.9% (active) | 52.2% | 5.3% (active) | -88.4% (active) | -76.2% (active) | 104% | -72.1% (active) | -39.8% (active) | 
21 | C=C1C(=O)O[C@H]2[C@H]1CC/C(CNC(=O)c1cc3ccccc3[nH]1)=C\CC[C@@]1(C)O[C@@H]21 | -78.9% (active) | -59.7% (active) | 48.4% | 22.4% | -16.8% (active) | -48.5% (active) | -74.9% (active) | -78.8% (active) | -57.6% (active) | 
22 | CCNc1nc(-c2ccc(F)cc2)c(C#N)c(=O)n1C | 56.8% | 57.2% | 37.9% | 60.6% | 65.2% | 42.8% | 44% | 63.2% | 77.5% | 
23 | Cc1ccc(C(=O)c2ccc(CC(=O)N/N=C/c3ccc(O)cc3O)n2C)cc1 | 16.8% | 64% | 31.1% | 49.4% | 37.6% | 61.1% | 29.8% | 18.8% | 46.4% | 
24 | COc1ccc(Nc2ncccc2NC(=O)c2cn(Cc3cccc(Oc4ccccc4)c3)nn2)cc1OC | 67.7% | 81.1% | 76.2% | 79.2% | 74.5% | 67.3% |  | 67% | 83.4% | 
25 | CC(C)CN1CC(C(=O)Nc2ccc3c(c2)-c2ccccc2C3)CC1=O (stereo unspecified) | 49.7% [50 µM] | 87.8% [50 µM] | 45.7% [50 µM] | 72.1% [50 µM] | 72.8% [50 µM] | 57.1% [50 µM] |  | 75.9% [50 µM] | 80% [50 µM] | 69.4% [50 µM]
26 | C=C(c1ccc(C(=O)O)cn1)c1cc2c(cc1C)C(C)(C)CCC2(C)C | 85.8% | 93.8% | 94% | 99.7% | 75.6% | 71.1% |  | 87.3% | 96.8% | 70.8%
27 | O=C(CCC(=O)c1nc2ncccc2[nH]1)NN1C(=O)CSC1c1ccc(Cl)cc1 (stereo unspecified) | 102% | 95.5% | 84.7% | 94.2% | 95.2% | 94.3% | 90.3% | 91.4% | 109% | 
28 | CCn1cc(C(=O)NN=C2CCCCCC2)c(=O)c2ccc(C)nc21 | 86.2% | 99.7% | 76.2% | 88.5% | 94.6% | 82.7% | 73.2% | 95% | 93.8% | 
29 | Cc1nc2ccccc2c(/C=C/c2ccc(C(F)(F)F)cc2)c1C(=O)/C=C/c1ccccc1 | -49.4% (active) | -29.2% (active) | 31.3% | -66.5% (active) | -84.1% (active) | 12% | -39.8% (active) | -92.2% (active) | -52.2% (active) | 
